65 compounds from PubChem BioAssay AID686979 (National Center for Advancing Translational Sciences (NCATS), 2013) can be followed below.

In all, about 420,000 compounds went through this assay and about 50,000 (12%) were called active. Not shown: some 26% with an inconclusive outcome. Many of the other results were omitted from the sample, so actives are more common in it than they were. Unmarked numbers belong to inactive results. Calls come from the whole dose curve; as a rule, active = well fitted inhibition curve with a large enough effect; inconclusive = small, poorly fitted or top-dose-only effect; inactive = flat fitted curve, though single readings scatter.
% is set by controls: 0 for no effect and ±100 for the full control effect; potency is the fitted concentration of half-maximal effect.

This assay in a line: qHTS for Inhibitors of human tyrosyl-DNA phosphodiesterase 1 (TDP1): qHTS in cells in presence of CPT. Note: nearly all actives have a fitted effect of over 55% in size. Conditions: chicken DT40 Tdp1-/-;hTDP1 cells + 20 nM CPT, ATP luminescence, 48 h; series mostly up to 46.2 µM; activity change, negative = growth inhibition: at the top concentration. The gist of the method: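 Chicken DT40 Tdp1-/- cells complemented with human TDP1, 400 cells/well, exposed to compounds plus 20 nM camptothecin for at least 48 h at 37 C; viability read as ATP content by CellTiter-Glo luminescence.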
(In general: Quantitative high-throughput screening tests each substance at several concentrations.)
For `COC(=O)c1ccc(NC(=O)CSc2nncn2-c2cccnc2)cc1`, the “activity change, negative = growth inhibition” value was -9.04%. Same read-out and setting: the result for `CC(Sc1nncn1C)C(=O)NCCC1=CCCCC1` (stereo not given) reads -1.08%; that for `O=C(NCCN1CCOC1=O)C1CCC(=O)N(CCc2ccc(Cl)cc2)C1` (stereo not given), -3.33%; that for `COC(=O)c1onc(-c2c(OC)cc(OC)cc2OC)c1C(=O)OC`, -5.28%. On to `C=CCOc1cccc(C2C(C(=O)c3ccc(C)o3)=C(O)C(=O)N2CCN2CCOCC2)c1` (stereo not given), for which the “activity change, negative = growth inhibition” value was -22.3%. Same read-out and setting: the value for `COC(=O)Cc1ccc(NC(=S)NCc2ccccc2)cc1` was -1.18%. As for `C/C(=N\NC(=O)c1ccc2ccccc2c1)c1cccnc1`, the “activity change, negative = growth inhibition” value is 2.16%. Still for that read-out and setting: the value for `CC(C)Oc1ccc(C(=O)NC(C)(C)CO)cc1` was -10.2%.

Turning to `Cc1cc(C)c2nc(SCC(=O)N(C)C3CCS(=O)(=O)C3)cc(C)c2c1` (stereo not given), the Potency was 23.1 µM (active).

For the compound `O=C(Nc1ccccc1C(=O)O)c1ccc(N2C(=O)C3CC=CCC3C2=O)cc1` (stereo not given), the “activity change, negative = growth inhibition” value is 6.38%. Take `O=C1C(c2[nH]c3ccccc3c2O)=Nc2ccccc21`: the “activity change, negative = growth inhibition” value is -24.8%. `COc1ccc(N(Cc2ccccc2)S(=O)(=O)c2cccc(C(=O)O)c2)cc1`: the “activity change, negative = growth inhibition” value was -6.42%.

For the compound `CCCCc1nnc(NC(=O)CSc2nc(N)cc(=O)[nH]2)s1`, the “activity change, negative = growth inhibition” value is -1.51%. Take `Cc1ccccc1CN1CCN(CC(=O)NCc2ccccn2)C1=O`: the “activity change, negative = growth inhibition” value is 7.35%. Take `CCCC[C@@H]1CN=C(N)N1CCc1cccc(F)c1`: the Potency was 9.2 µM (active). For `CCOc1ncccc1C(=O)NCCc1ccc(OC)cc1`, the Potency was 18.4 µM (active). Turning to `O=S(=O)(c1cnccc1N1CCN(/N=C/c2ccc(Br)cc2)CC1)N1CCCCC1`, the Potency was 18.4 µM (active). Take `CCn1c(=O)cc(O)c2ccccc21`: the “activity change, negative = growth inhibition” value was 2.66%. Regarding `O=C(CSc1nnc(-c2ccc([N+](=O)[O-])cc2)o1)Nc1ccccn1`, the “activity change, negative = growth inhibition” value is -12.2%. On the same count and under the same terms, the value for `CC(=O)N1CCc2cc(Br)cc(S(=O)(=O)CCC(=O)NCCc3ccc(Cl)cc3)c21` was -6.18%. Take `Cc1c(C(=O)N(C)CCc2cnn(C)c2)oc2c(F)cccc12`: the “activity change, negative = growth inhibition” value is -4.88%. On the same count and under the same terms, the value for `CC(C)[C@@H](NC(=O)OC(C)(C)C)C(=O)NCC1CCC(C(=O)N[C@@H](Cc2ccccc2)C(=O)O)CC1` (stereo not given in full) was 5.99%. For the compound `COc1ccc(OC)c2[nH]c(=O)c(CCNC(=O)C(=O)c3c[nH]c4ccccc34)cc12`, the Potency is 10.3 µM (active).

Regarding `CNc1ccc(-c2nc(-c3ccco3)no2)cc1[N+](=O)[O-]`, the “activity change, negative = growth inhibition” value is -19.2%. Still for that read-out and setting: the value for `CC1(C(=O)NS(=O)(=O)c2ccc(C#N)cc2)CCN1C(=O)c1ccc(C2CCCCC2)cc1` (stereo not given) was -41.5%.

As for `CNC(=O)COC(=O)c1cc(-c2ccc(OC)cc2)nc2ccccc12`, the “activity change, negative = growth inhibition” value is -3.71%. Same read-out and setting: the value for `CCCOC1CCCN(Cc2cn(C)nc2-c2ccccc2F)C1` (stereo not given) was 17%; that for `O=C(O)CSCc1ccc(C(=O)O)o1` was -5.59%; that for `O=C(Nc1nnc(C2CC(=O)N(c3ccc(Cl)cc3)C2)s1)c1ccco1` (stereo not given) was -24%. For `O=C1CN(C(=O)Nc2ccccc2C(F)(F)F)C(c2ccccc2)c2c(sc3c2CCCC3)N1` (stereo not given), the Potency is 20.6 µM (active). Consider `Cc1ccc(-c2nc3c(C)cc(Br)cn3c2Cc2ccccc2)cc1`, for which the “activity change, negative = growth inhibition” value was -10.3%. For `Cc1[nH]c(C)c(S(=O)(=O)N2CCC(C)CC2)c1C(=O)N1CCCC1`, the “activity change, negative = growth inhibition” value is -6.25%.

As to `Cc1ccc(NC(=O)C2(N3CCC3=O)CCCCC2)cc1`, the “activity change, negative = growth inhibition” value was 2.09%. On to `CC[C@@H]1CC2=C(C(=O)OC(C)(C)O2)[C@@H](CC)O1`, for which the “activity change, negative = growth inhibition” value was -8.36%. The same measure, in the same setting: the result for `Cc1nc(CN(C)C(=O)CC2C(=O)NCCN2Cc2ccc(F)cc2)cs1` (stereo not given) reads 1.54%.

As to `CCCn1nc2cc(C(=O)NCc3ccccc3)ccc2c1OCC`, the “activity change, negative = growth inhibition” value is -13.4%. As for `N#CCCN(C(=O)Nc1ccc(Cl)c(Cl)c1)C1CCCCC1`, the “activity change, negative = growth inhibition” value is -21.7%. Same read-out and setting: the result for `CCCC12CN3CC(C)(CN(C1)C3c1ccccc1Cl)C2=O` (stereo not given) reads -3.88%; that for `C/C(=N\NC(N)=S)c1cccnc1`, -1.16%. For the compound `CNC(=S)N/N=C/c1ccc(OCc2ccccc2)c(Br)c1`, the Potency was 9.2 µM (active). Same read-out and setting: the value for `COc1ccc(CNC(=O)c2cc3c(=O)[nH]c4ccc(C)cc4c3s2)c(OC)c1` was 16.4 µM (active). Take `Brc1ccccc1C1Nc2cccc3cccc(c23)N1`: the “activity change, negative = growth inhibition” value was -21.6%. In the case of `O=C(COC(=O)c1ncc(Cl)c(Cl)c1Cl)NNC(=O)c1ccccc1`, the “activity change, negative = growth inhibition” value is -26.2%. For the compound `O=C(COC(=O)/C=C/c1cccc(Cl)c1)NCc1cccs1`, the “activity change, negative = growth inhibition” value is 1.25%.

Consider `O=C(NC1CCCC1)C1CCN(C(=O)Nc2cccc(Cl)c2)CC1`, for which the “activity change, negative = growth inhibition” value is 0.714%. Same read-out and setting: the result for `CCOC(=O)c1[nH]c(C)c(CCC(=O)NCc2ccccc2C)c1C` reads -16.7%. With `CSCCC(NC(=O)COc1ccccc1)C(=O)N1CCN(c2cccc(C(F)(F)F)c2)CC1` (stereo not given), the Potency is 16.4 µM (active).

Take `C/C(=N\Nc1nc(Nc2ccccc2)nc(N2CCOCC2)n1)c1cccs1`: the Potency was 23.1 µM (active).

On to `CCn1c(SCC(=O)N(C)C2CCS(=O)(=O)C2)nnc1-c1cccs1` (stereo not given), for which the “activity change, negative = growth inhibition” value is 2.56%.

Consider `Cc1oc2c(F)c(F)c(F)c(F)c2c1S(=O)(=O)Nc1cccc(C(F)(F)F)c1`, for which the Potency was 11.6 µM (active). In the case of `COc1cc([N+](=O)[O-])ccc1NC(=S)N1CCN(c2ccccn2)CC1`, the “activity change, negative = growth inhibition” value is -24.2%. On the same count and under the same terms, the value for `C[C@H](CO)N1C[C@H](C)[C@@H](CN(C)C(=O)Nc2ccc3c(c2)OCO3)Oc2c(cccc2N(C)C)C1=O` was -18.9%; that for `Cc1ccc(/C=N/NC(=O)Cn2ccc(C(F)(F)F)n2)o1` was 11.8%. On the same count and under the same terms, the result for `COc1ccc(/C=C(/CC(=O)Nc2ccc(C)cc2)c2nc3ccccc3s2)cc1` reads 12.5%. For the compound `COCCNC(=O)c1ccc(Cn2c(SCC(=O)NCC3CCCO3)nc3ccc(Br)cc3c2=O)cc1` (stereo not given), the “activity change, negative = growth inhibition” value was -4.66%. Still for that read-out and setting: the value for `CCCCn1c(N)c(N(Cc2ccccc2OC)C(=O)COc2cc(C)ccc2Cl)c(=O)[nH]c1=O` was 0.516%. Still for that read-out and setting: the result for `OCCc1ccc(NCCc2ccco2)cc1` reads -0.916%.

For `CCc1ccc(C(CNc2nc(C(F)(F)F)nc3ccccc23)N(C)C)cc1` (stereo not given), the Potency was 16.4 µM (active). Still for that read-out and setting: the value for `CC1CN(C(=O)COC(=O)c2cccc(NS(=O)(=O)c3ccccc3)c2)CC(C)O1` (stereo not given) was “inactive”. Take `Cc1cccc(N(CC(=O)Nc2ccc(-c3nc4ccc(C)cc4s3)cc2)S(C)(=O)=O)c1`: the Potency was 13 µM (active). Regarding `Nc1nc2c(ncn2[C@@H]2O[C@H](CNCc3ccc(OCCCN4CCOCC4)cc3)[C@@H](O)[C@H]2O)c(=O)[nH]1`, the “activity change, negative = growth inhibition” value was 8.06%. Same read-out and setting: the value for `Cc1ccc(S(=O)(=O)N2CCN(C(=O)COC(=O)c3c(C)noc3C)CC2)c(C)c1` was -14.3%; that for `O=[N+]([O-])c1ccc(N2CCN(c3ccc(O)cc3)CC2)c(Cl)c1` was -70.1%. Same read-out and setting: the result for `COc1cc2c(cc1OC)C(C)N(S(=O)(=O)c1cnc(Cl)c(Cl)c1)CC2` (stereo not given) reads -112%; that for `COc1ccc(-c2nc3ccccc3o2)cc1NC(=O)c1cc([N+](=O)[O-])ccc1N1CCOCC1`, 1.85%.
